The values that follow come from PubChem BioAssay (NCI).

Assay [1] can be described thus: NCI Yeast Anticancer Drug Screen. Data for the rad50 strain (AID 155).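 Further: 0% = growth of vehicle-only cultures of the same strain.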 As to conditions: S. cerevisiae rad50 strain growth inhibition, hits give high values. Summed up:
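Compounds were tested on a yeast strain with an engineered DNA damage repair alteration; the reported value is growth inhibition normalised to vehicle treatment.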

Assay [2] in a line: NCI Yeast Anticancer Drug Screen. Data for the mec2-1 strain (AID 157). The following applies: S. cerevisiae mec2-1 strain, hits give high values. Summed up: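 Cells of the genetically defined mec2-1 yeast strain are incubated with test compound. Inhibition of growth is calculated against vehicle-treated controls.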
A short description of assay [3]: NCI Yeast Anticancer Drug Screen. Data for the sgs1 mgt1 strain (AID 161).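 Further: 0% = growth of cultures given vehicle only.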 The following applies: S. cerevisiae sgs1 mgt1 strain, hits give high values. Summed up: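 Inhibition of yeast growth, normalised to vehicle-treated controls, is reported for a strain bearing genetic alterations in DNA damage repair.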
A short description of assay [4]: NCI Yeast Anticancer Drug Screen. Data for the cln2 rad14 strain (AID 165).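 Further: 0% = growth equal to vehicle treated cultures.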 As to conditions: S. cerevisiae cln2 rad14 strain, hits give high values. Summed up:
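The screen exposed genetically defined yeast (cln2 rad14) to test compounds and scored growth inhibition relative to vehicle-treated controls.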

A short description of assay [5]: NCI Yeast Anticancer Drug Screen. Data for the bub3 strain (AID 167). As to conditions: S. cerevisiae bub3 mutant strain, hits give high values. Summed up:
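Growth of a checkpoint-deficient yeast mutant is measured after compound exposure. Values represent inhibition relative to vehicle.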

The nature of assay [6]: NCI Yeast Anticancer Drug Screen. Data for the mlh1 rad18 strain (AID 175). As to conditions: S. cerevisiae mlh1 rad18 strain growth inhibition, hits give high values. Summed up:
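Compound-treated yeast growth, normalised to vehicle controls. Strain bears defined DNA repair mutations.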

Setting [7] is: at 5.0 µM (retest, dose inferred, filed as 0.5).
Setting [8] is: at 50.0 µM (retest, dose inferred, filed as 5.0).

The panel holds about 79,000 compounds, 15% with a hit somewhere; the sample as a whole holds those more often. A number with no mark means an inactive call. Active and inactive are the calls of the source. No stated cut-off is given here; in the data, active means growth inhibition above about 70%; inactive means the rest.

As for `COC1/C=C\OC2(C)Oc3c(C)c(O)c4c(c3C2=O)C2=NC(C)(C)N(c3ccccc3)C2=C(NC(=O)/C(C)=C\C=C\C(C)C(O)C(C)C(O)C(C)C(OC(C)=O)C1C)C4=O` (configuration not stated), the growth inhibition in assay [1] (setting [7]) is -2%; in assay [1] (setting [8]), 78% (active); in assay [1] (at 50.0 µM), 24.9%; in assay [2] (setting [7]), -2%; in assay [2] (setting [8]) it was 95% (active); in assay [2] (at 50.0 µM), 53.5%. Also, the growth inhibition in assay [3] (setting [7]) is -2%; in assay [3] (setting [8]), 85% (active); in assay [3] (at 50.0 µM), 72.8% (active); in assay [4] (setting [7]) it was 2%; in assay [4] (setting [8]), 91% (active); in assay [4] (at 50.0 µM), 39.9%. For the same molecule, the growth inhibition is -7% in assay [5] (setting [7]); 69% in assay [5] (setting [8]); 27.9% in assay [5] (at 50.0 µM); -2% in assay [6] (setting [7]); 86% (active) in assay [6] (setting [8]); 51.9% in assay [6] (at 50.0 µM).

As for `COC(=O)C1=Cc2cc3c(cc2[C@H](c2ccc4c(c2)OCO4)C1C(=O)OC)OCO3` (some centres not stated), the growth inhibition is 2% in assay [1] (setting [7]); 26% in assay [1] (setting [8]); 48.6% in assay [1] (at 50.0 µM); -5% in assay [2] (setting [7]); 20% in assay [2] (setting [8]); 33.9% in assay [2] (at 50.0 µM). For the same molecule, the growth inhibition in assay [3] (setting [7]) was 3%; in assay [3] (setting [8]), 40%; in assay [3] (at 50.0 µM), 47.5%; in assay [4] (setting [7]) it was 0%; in assay [4] (setting [8]), 40%; in assay [4] (at 50.0 µM) it was 37%. Further, the growth inhibition in assay [5] (setting [7]) was 26%; in assay [5] (setting [8]) it was 70% (active); in assay [5] (at 50.0 µM) it was 71.4% (active); in assay [6] (setting [7]), 2%; in assay [6] (setting [8]), 23%; in assay [6] (at 50.0 µM) it was 56.8%.

For `NC(=O)C12OC3CC(CC(C3)O1)O2`, the growth inhibition is -25% in assay [1] (setting [7]); -10% in assay [1] (setting [8]); 5.95% in assay [1] (at 50.0 µM); -8% in assay [2] (setting [7]); -17% in assay [2] (setting [8]); 11.4% in assay [2] (at 50.0 µM). In addition, the growth inhibition was -9% in assay [3] (setting [7]); 12% in assay [3] (setting [8]); 11.3% in assay [3] (at 50.0 µM); -1% in assay [4] (setting [7]); 3% in assay [4] (setting [8]); 71.2% (active) in assay [4] (at 50.0 µM). The growth inhibition in assay [5] (setting [7]) is 2%; in assay [5] (setting [8]), 5%; in assay [5] (at 50.0 µM) it was 2.75%; in assay [6] (setting [7]) it was 9%; in assay [6] (setting [8]) it was -22%; in assay [6] (at 50.0 µM), 11.2%.

For the molecule `Oc1ccc2ccccc2c1CNc1ccc2ccccc2c1`, the growth inhibition in assay [1] (setting [7]) was 8%; in assay [1] (setting [8]), 57%; in assay [1] (at 50.0 µM), 95.9% (active); in assay [2] (setting [7]) it was 10%; in assay [2] (setting [8]), 15%; in assay [2] (at 50.0 µM), 98.7% (active). The growth inhibition was 11% in assay [3] (setting [7]); 69% in assay [3] (setting [8]); 98.8% (active) in assay [3] (at 50.0 µM); -1% in assay [4] (setting [7]); 18% in assay [4] (setting [8]); 97.8% (active) in assay [4] (at 50.0 µM). Besides, the growth inhibition in assay [5] (setting [7]) is 0%; in assay [5] (setting [8]), 60%; in assay [5] (at 50.0 µM), 95.4% (active); in assay [6] (setting [7]) it was 12%; in assay [6] (setting [8]), 67%; in assay [6] (at 50.0 µM) it was 98.5% (active).

`C=C1CC2(CCCC3(CC(=C)C(=O)O3)C2(C)C)OC1=O` (configuration not stated): the growth inhibition is 20% in assay [1] (setting [7]); 96% (active) in assay [1] (setting [8]); 33% in assay [1] (at 50.0 µM); 14% in assay [2] (setting [7]); 98% (active) in assay [2] (setting [8]); 38.4% in assay [2] (at 50.0 µM). For the same molecule, the growth inhibition was 57% in assay [3] (setting [7]); 97% (active) in assay [3] (setting [8]); 38.8% in assay [3] (at 50.0 µM); 15% in assay [4] (setting [7]); 96% (active) in assay [4] (setting [8]); 23.1% in assay [4] (at 50.0 µM). Also, the growth inhibition is 7% in assay [5] (setting [7]); 96% (active) in assay [5] (setting [8]); 44.6% in assay [5] (at 50.0 µM); 12% in assay [6] (setting [7]); 97% (active) in assay [6] (setting [8]); 66.6% in assay [6] (at 50.0 µM).

`CN(C)CCCN1c2cc(Cl)ccc2Sc2ccc3ccccc3c21`: the growth inhibition in assay [1] (setting [7]) was 3%; in assay [1] (setting [8]) it was 98% (active); in assay [1] (at 50.0 µM), 99.3% (active); in assay [2] (setting [7]) it was 3%; in assay [2] (setting [8]) it was 99% (active); in assay [2] (at 50.0 µM), 99.3% (active). Besides, the growth inhibition in assay [3] (setting [7]) was 3%; in assay [3] (setting [8]), 99% (active); in assay [3] (at 50.0 µM), 99.2% (active); in assay [4] (setting [7]), 2%; in assay [4] (setting [8]), 96% (active); in assay [4] (at 50.0 µM), 98.6% (active). For the same molecule, the growth inhibition in assay [5] (setting [7]) was 5%; in assay [5] (setting [8]), 96% (active); in assay [5] (at 50.0 µM), 99.5% (active); in assay [6] (setting [7]), 28%; in assay [6] (setting [8]), 98% (active); in assay [6] (at 50.0 µM) it was 99.3% (active).

As to `Fc1ccc(OCCC(Cn2ccnc2)c2ccc(Cl)cc2Cl)cc1` (configuration not stated), the growth inhibition in assay [1] (setting [7]) is 82% (active); in assay [1] (setting [8]) it was 99% (active); in assay [1] (at 50.0 µM) it was 98.7% (active); in assay [2] (setting [7]), 56%; in assay [2] (setting [8]) it was 91% (active); in assay [2] (at 50.0 µM), 99.8% (active). For the same molecule, the growth inhibition in assay [3] (setting [7]) was 71% (active); in assay [3] (setting [8]), 96% (active); in assay [3] (at 50.0 µM), 95.2% (active); in assay [4] (setting [7]) it was 61%; in assay [4] (setting [8]), 92% (active); in assay [4] (at 50.0 µM), 94.7% (active). The growth inhibition was 83% (active) in assay [5] (setting [7]); 94% (active) in assay [5] (setting [8]); 99.2% (active) in assay [5] (at 50.0 µM); 55% in assay [6] (setting [7]); 99% (active) in assay [6] (setting [8]); 95.1% (active) in assay [6] (at 50.0 µM).

Take `O=C(O)c1cc(Br)ccc1OCc1ccc(Cl)cc1`: the growth inhibition was -1% in assay [1] (setting [7]); 28% in assay [1] (setting [8]); 43.9% in assay [1] (at 50.0 µM); -1% in assay [2] (setting [7]); 19% in assay [2] (setting [8]); 51.2% in assay [2] (at 50.0 µM). Further, the growth inhibition in assay [3] (setting [7]) was -7%; in assay [3] (setting [8]), 5%; in assay [3] (at 50.0 µM) it was 58%; in assay [4] (setting [7]), -13%; in assay [4] (setting [8]), 27%; in assay [4] (at 50.0 µM) it was 79.4% (active). Further, the growth inhibition in assay [5] (setting [7]) is -8%; in assay [5] (setting [8]), 9%; in assay [5] (at 50.0 µM) it was -2.25%; in assay [6] (setting [7]), -8%; in assay [6] (setting [8]), 12%; in assay [6] (at 50.0 µM), 52.9%.

Take `CCOC(=O)C1CCC(=O)O1` (configuration not stated): the growth inhibition is -4% in assay [1] (setting [7]); 43% in assay [1] (setting [8]); -14% in assay [1] (at 50.0 µM); 3% in assay [2] (setting [7]); 87% (active) in assay [2] (setting [8]); 7.85% in assay [2] (at 50.0 µM). Besides, the growth inhibition in assay [3] (setting [7]) is 4%; in assay [3] (setting [8]), 78% (active); in assay [3] (at 50.0 µM), 2.4%; in assay [4] (setting [7]) it was -23%; in assay [4] (setting [8]) it was 36%; in assay [4] (at 50.0 µM), 16.6%. Also, the growth inhibition was 2% in assay [5] (setting [7]); 93% (active) in assay [5] (setting [8]); 10.8% in assay [5] (at 50.0 µM); -1% in assay [6] (setting [7]); 95% (active) in assay [6] (setting [8]); -1.15% in assay [6] (at 50.0 µM).
